Measured values: PubChem BioAssay AID1035470 (Broad Institute, 2014)
The whole screen tested about 1,800 compounds, of which fewer than 10 were called active. Another 16% or so got no clear call; they are omitted.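 How the source made its calls: active means compound lowering the normal-ribosome reporter at least twice as much as the humanized-ribosome reporter, growth loss under a set limit; inconclusive means no clear call, values can overlap the other calls; inactive means the rest.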 The list is a sample of the results. Measured potencies and affinities stand elsewhere.

Experiment: E. coli strain growth, wild-type against G2058 humanized RFP mutant – G2058 mutant RFP vs wild-type GFP, cherry-pick, two tests, dose response (AID 1035470)
Settings: E. coli WT-GFP vs G2058-humanized RFP, fluorescence, 24 h; series mostly up to 50 µM; activity change, negative = inhibition: at the top concentration

Activity change, negative = inhibition, inactive:
CCOC(=O)c1cnc2ccc(OCC)cc2c1NCCCN1CCOCC1 -9.57
CCOC(=O)C(CC)Sc1cc(C)nc2ccc(OC)cc12 (stereo unspecified) -16.2
COc1ccc(C(=O)COc2ccc(F)cc2)c(O)c1 -7.68
Cc1cccc(-c2cc3nc4c(c(N5CCOCC5)n3n2)CCCC4)c1 -4.46
Cc1cccc(NS(=O)(=O)c2cc3c(cc2C)NC(=O)CO3)c1 -4.25
Cc1cccc(OCCn2c(=O)oc3ccc(C)cc32)c1 -7.06
CC(=O)Nc1cccc(NC(=O)CCN2C(=O)c3ccccc3S2(=O)=O)c1 -6.12
c1cncc(-c2nc3cc4ccccc4cc3[nH]2)c1 -15.5
Cc1ccccc1S(=O)(=O)c1cc2ccccc2nc1N -9.42
COc1ccccc1-c1noc2ncnc(Nc3ccccc3C)c12 -8.79
COc1ccccc1Cc1c(-c2ccc(F)cc2)nc2ccc(Br)cn12 -0.955
COc1ccc(-c2nc(C3CCCCC3)no2)cc1OC -15.4
c1ccc(Sc2ncnc3ccccc23)cc1 -5.5
COc1cccc(NC(=O)C(C)SCc2ccccc2)c1 (stereo unspecified) -14.7
Cc1cc(Br)ccc1NC(=O)c1ccco1 0.378
O=C(CSCc1cnn(-c2ccccc2)c1-n1cccc1)NCc1cccnc1 -6.66
O=C(Nc1ccc(Cl)c(Cl)c1)c1ccc(Cl)c(Cl)c1 -12.7
O=[N+]([O-])c1ccc2nc(-c3ccccc3[N+](=O)[O-])[nH]c2c1 -1.6
O=c1c2ccccc2nc(SCc2ccccc2)n1CC1CCCO1 (stereo unspecified) -15.1
CCOCCCNC(=O)C(NC(=O)c1ccccc1O)c1ccc(C)cc1 (stereo unspecified) -14.3
COc1ccc(Nc2nc(N)c([N+](=O)[O-])c(N3CCCC3)n2)cc1 2.69
CS(=O)(=O)c1ccc(Cl)c(NC(=O)CSc2nncn2-c2ccccc2)c1 -10.3
c1ccc(CSCc2ccccc2)cc1 -7.54
O=C(Nc1ccc(Cl)c(Cl)c1)N[C@@H]1CC[C@@H](CCn2cc(C3CCCCC3)nn2)O[C@H]1CO -14.9
CCOc1ccc(NC(=O)CCc2nnc3ccc(N4CCC(C)CC4)nn23)cc1 -4.54
Cc1csc(SCc2nc3scc(-c4ccccc4)c3c(=O)[nH]2)n1 -4.09
CC(C)(C)c1ccc2c(c1)C(c1ccc3c(c1)OCO3)CC(=O)O2 (stereo unspecified) -8.87
Cc1ccccc1Nc1c(-c2cccnc2)nc2ccc(Br)cn12 6.1
CC1(CCC(=O)N2CCCC(N3CCN(c4ccc(F)cc4)CC3)C2)CC1 (stereo unspecified) -9.89
C=CCn1c(C)cc(C(=O)CSc2nnc(C3CC3)n2C2CC2)c1C -7.34
c1ccc(-c2sc3ccccc3c2-c2ccc(OCCN3CCCCC3)cc2)cc1 -14.3
CN(C(=O)COC(=O)CSc1ccc(C(N)=O)cc1[N+](=O)[O-])C1CCCCC1 4.54
CC(C)OCCCNC(=O)c1ccc(CS(=O)(=O)c2cccc(C(F)(F)F)c2)o1 -6.78
COc1ccc(C(=O)Nc2cccc3ccccc23)cc1 -12.3
CCS(=O)(=O)N1CCN(c2ccc([N+](=O)[O-])c(NCC3CCCO3)c2)CC1 (stereo unspecified) 2.49
Cc1nn(S(=O)(=O)c2ccc(Cl)cc2)c(C)c1Sc1ccc([N+](=O)[O-])cc1 2.39
C[C@@H]1CN([C@@H](C)CO)C(=O)c2cc(NC(=O)Nc3cccc4ccccc34)ccc2O[C@@H](C)CCCCO[C@@H]1CN(C)C(=O)CCCN(C)C -4.58
O=C(COC(=O)C1CC2C=CC1C2)NCCc1ccccc1 (stereo unspecified) 12.8
O=C(CN1CCCCC1)Nc1ccccc1-c1ccccc1 -10.8
CN(Cc1ccc(Cl)s1)C(=O)CNC(=O)CNC(=O)c1ccc(Cl)cc1Cl 3.86
Cn1c(SCC(=O)Nc2ccccc2-c2ccccc2)nnc1-c1ccco1 -4.34
O=C(CCCOc1ccccc1)NCCc1nc2ccccc2[nH]1 -0.129
O=C(Cc1cccc(NC(=O)C2CCN(C(=O)C3CCCCC3)CC2)c1)Nc1cccc(C(=O)N2CCCC2)c1 -6.01
COc1ccc(-c2noc(=O)n2Cc2ccccc2Cl)cc1 4.24
CN1CCSc2ccc(C(=O)Nc3cccc(F)c3)cc21 -9.02
CC(C)c1ccc(-c2nc3ccccc3s2)cc1 2.01
Cc1ccc(-n2cc(CNCCN3CCOC3=O)c(-c3ccc(F)cc3)n2)cc1 11.8
Cc1ccc(NC(=O)c2ccc3ncsc3c2)cc1S(=O)(=O)N(C)C 5.11
CN(Cc1ccc([N+](=O)[O-])cc1)c1ccccc1 -8.41
COc1ccc(CN2CCNC(=O)C2CC(=O)NCCCC2CCCC2)c(C)c1C (stereo unspecified) 0.654
O=C1CCCCC1Nc1ccc(Br)cc1 (stereo unspecified) -10.6
C[C@@H]1CCCCO[C@@H](CN(C)C)[C@@H](C)CN([C@H](C)CO)C(=O)c2cc(NC(=O)Nc3cccc4ccccc34)ccc2O1 25
COc1ccc(NC(=O)CSc2n[nH]c(-c3ccncc3)n2)c([N+](=O)[O-])c1 -4.21
Brc1ccc(Nc2ncnc3[nH]ncc23)cc1 -3.7
Cc1cccc(-c2ccc([C@@H]3[C@@H](CO)N4CCCCN(S(=O)(=O)c5ccccc5C)C[C@H]34)cc2)c1 -11.1
C[C@@H]1CN([C@@H](C)CO)S(=O)(=O)c2ccc(Br)cc2O[C@H]1CN(C)C(=O)c1ccccc1 -10.1
Cc1cc(C)c(OCCN(C)Cc2ccccc2)c(Br)c1 -12.5
C[C@@H](Nc1nc(-c2ccccc2)nc2c1oc1ccccc12)C(=O)O -7.93
CCOC(=O)c1ccc(NC(=O)c2ccc(OC(C)C)c(OC)c2)cc1 -18.6
O=C(C[n+]1ccc(Cc2ccccc2)cc1)Nc1ccc([N+](=O)[O-])cc1Cl -9.82
O=C(OCC1COc2ccccc2O1)c1ccccc1F (stereo unspecified) -7.69
O=C(Nc1ccc(-c2nnc3n2CCCCC3)cc1)c1cc2ccccc2o1 -22.2
COc1ccc(NC(=O)c2cccc(Oc3ccc([N+](=O)[O-])cc3Cl)c2)cc1 -9.48
COc1cccc(NC(=O)c2ccc(-c3ccc([N+](=O)[O-])cc3)o2)c1 -18.6
O=C1CSC(c2cccnc2)N1Cc1ccc(Cl)c(Cl)c1 (stereo unspecified) -1.51
COc1ccccc1NC(=O)N1CCCCN2[C@@H](CO)[C@H](c3ccc(C#Cc4ccccc4)cc3)[C@@H]2C1 -7.55
C#CC(C)(C)NC(=O)c1ccc(-c2ccccc2F)cc1 -16
CS(=O)(=O)Nc1ccccc1C(=O)NCCSc1ccccc1 -4.79
COc1ccc(-c2cc(C(=O)O)nc3ccc4ccccc4c23)cc1OC -13
Oc1ccc(-c2csc(Nc3ncccn3)n2)cc1 -19.3
CN(C)S(=O)(=O)c1ccc2oc(SCC(=O)NCC(F)(F)F)nc2c1 14.7
